Screens (PubChem)
Only some compounds are listed: those with a hit (about 2.8% of all), similar ones and a draw of the others.
Pol eta inh-1: inhibitors of human DNA polymerase eta; Potency, µM (series often up to 114 µM), for the others: at the top dose activity change, negative = inhibition, usual class: inhibitors; recombinant Pol eta, fluorescent DNA replication assay; hit rate 1.2% among 390,000; Q9Y253; further: potency means the concentration at half of the fitted maximal effect; on the % scale 0 is the no-effect control and ±100 the full control effect
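Pol eta (10 nM) was preincubated with compounds for 15 min at room temperature, after which fluorescent replication substrate (50 nM final) was added to start the reaction. Fluorescence was read kinetically at 0 and 10 min.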
Pol kappa inh-1: inhibitors of human DNA polymerase kappa; Q9UBT6; purified Pol kappa, fluorescent DNA synthesis assay, 10 min; Potency, µM (top dose mostly 107 µM), for inactives: top-dose activity, negative = inhibition, hits mostly inhibitors; hit rate 0.53% among 400,000; further: potency means the concentration at half of the fitted maximal effect; on the % scale 0 is the no-effect control and ±100 the full control effect
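Enzyme at 10 nM met test compounds for 15 min at room temperature. Substrate addition (50 nM final) began the reaction, which was monitored by fluorescence at 0 and 10 min.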
PI5P4K alpha inh: inhibitors of human PI5P4K alpha | P48426 | PI5P4Kalpha enzyme, ADP-Glo luminescence, 60 min; active compounds read low | hit rate 1.2% among 330,000 | max response, % | AID 652105; active means max response of -50% or lower; inconclusive means between -30% and -50%; inactive means -30% or higher; further: value at the top dose of about 77 µM; on the % scale 0 is the no-effect control and ±100 the full control effect
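Single end-point luminescence (ADP-Glo) quantified ADP from PI5P4Kalpha turnover; ATP 5 microM final, 1 h at RT, 0.1% CHAPS and 0.28 mM EGTA in HEPES pH 7.4.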
POLI inh: blocks human DNA polymerase iota activity; Pol iota fluorescent replication assay, 10 min; Potency, µM (top dose mostly 115 µM), for the others: at the highest dose activity, negative = inhibition, most hits filed as inhibitors; hit rate 1% among 390,000; AID 588590; further: potency means the concentration at half of the fitted maximal effect
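Pol iota at 10 nM preincubated 15 min with compounds at room temperature; reaction started with fluorescent substrate, 50 nM final. Fluorescence read kinetically at 0 and 10 min; buffer-only wells as negative control.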
PI4K2A block: PI4K2A (human) kinase inhibition | activity change, negative = inhibition, % at 76.9 µM | Q9BTU6 | hit rate 0.13% among 420,000 | purified PI4K2A, ADP-Glo luminescence, 1 h; active compounds read low | AID 1346378; in the data active means activity change below about -50%; inconclusive means mostly about -30% to -49%;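 further: -100% = wells without enzyme as full effect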
Target sequence (Q9BTU6 whole entry, looked up): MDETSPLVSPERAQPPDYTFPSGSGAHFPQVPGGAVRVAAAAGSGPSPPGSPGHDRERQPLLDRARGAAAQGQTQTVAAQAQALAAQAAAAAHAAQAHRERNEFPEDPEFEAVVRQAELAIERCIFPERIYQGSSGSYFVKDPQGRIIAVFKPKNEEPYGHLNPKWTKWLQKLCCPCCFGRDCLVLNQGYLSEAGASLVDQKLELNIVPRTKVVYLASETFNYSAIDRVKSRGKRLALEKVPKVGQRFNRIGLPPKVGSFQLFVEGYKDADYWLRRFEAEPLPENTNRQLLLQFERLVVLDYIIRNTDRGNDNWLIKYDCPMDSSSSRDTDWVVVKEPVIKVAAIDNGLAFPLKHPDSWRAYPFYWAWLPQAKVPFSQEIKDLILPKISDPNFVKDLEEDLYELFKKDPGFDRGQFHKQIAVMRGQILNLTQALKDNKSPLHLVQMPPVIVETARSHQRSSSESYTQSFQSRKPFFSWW
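In this quantitative HTS, ADP production by PI4K2A was quantified luminescently after 1 h at ambient temperature; 100 microM adenosine served as plate-quality control.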
POLB inh: blocks human DNA polymerase beta activity; hit rate 1.3% among 340,000; Potency, µM (top dose mostly 114 µM), without a hit: top-dose activity change, negative = inhibition, most hits filed as inhibitors; AID 485314; Pol beta primer extension/strand displacement, fluorescence kinetic; further: potency means the concentration at half of the fitted maximal effect; on the % scale 0 is the no-effect control and ±100 the full control effect
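Pol beta (10 nM) was preincubated with compound for 15 min at room temperature. The reaction was then started with 50 nM substrate and read immediately and after a further 10 min at room temperature.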
TbPGK inh: blocks T. brucei phosphoglycerate kinase; shares compounds with Pol kappa inh-1; TbPGK coupled GAPDH assay, Kinase-Glo luminescence; Potency, µM (top dose mostly 57.5 µM), without a hit: at the highest dose activity change, negative = inhibition, actives largely listed as inhibitors; hit rate 79% among 500; further: potency means the concentration at half of the fitted maximal effect; on the % scale 0 is the no-effect control and ±100 the full control effect; nearly all actives have a fitted effect of over 65% in size
Pol iota confirm: Inhibitors of human DNA polymerase iota, confirmation | shares compounds with Pol kappa inh-1 | Pol iota primer extension, TAMRA/BHQ fluorescence | Potency, µM, usual class: inhibitors | hit rate 77% among 1,500; further: potency means the concentration at half of the fitted maximal effect
Pol kappa inh-2: confirmation of human DNA polymerase kappa inhibitors; shares compounds with Pol eta inh-1; purified Pol-kappa, fluorescent strand-displacement substrate; Potency, µM, actives largely listed as inhibitors; hit rate 76% among 920; further: potency means the concentration at half of the fitted maximal effect
Pol eta inh-2: confirmation of human DNA polymerase eta inhibitors | shares compounds with Pol eta inh-1 | Pol eta primer extension, TAMRA/BHQ fluorescence, 10 min | Potency, µM, actives largely listed as inhibitors | hit rate 64% among 2,600; further: potency means the concentration at half of the fitted maximal effect
The depositor's hits bear a star; ? = inconclusive; . = no result given; ! = not active in a repeat; [ ] = another dose, or the depositor's remark. Unless noted, the call rests on the fitted dose curve; in most records, active means well fitted curve in the direction sought with a large enough effect; inconclusive means small, poorly fitted or top-dose-only effect, or another doubt; inactive means no such curve, though single readings can be large; an effect the other way counts as inactive or inconclusive.

SMILES	Pol eta inh-1	Pol kappa inh-1	PI5P4K alpha inh	POLI inh	PI4K2A block	POLB inh	Pol iota confirm	Pol eta inh-2	others
COc1ccc(C2C(C(=O)Nc3ccc(C)c(C)c3)CCC(=O)N2c2ccc(OC)cc2)cc1 (stereo not drawn)	.	.	.	.	0	.	.	.
COc1ccc(-c2cnnc(N/N=C/c3ccc(O)c(O)c3)n2)cc1	20µM*	25µM*	-14	8.9µM*	-2	3.5µM*	47*	30*
Cc1cc2oc(=O)c(CC(=O)O)c(C)c2c2occ(-c3ccc(F)cc3)c12	11%	15%	.	?	-11	38%	.	.
O=C1NN(c2ccccc2)C(=O)/C1=C/c1ccc(-c2ccc(Cl)c(C(=O)O)c2)o1	7.1µM*	?	-16	?	-1	13µM*	42*	30*
Cc1cc(=O)oc2cc(NC(=O)CC(N)C(=O)O)ccc12 (stereo not drawn)	.	-8%[12 µM]	.	.	.	.	.	.
CCN(c1ccccc1)S(=O)(=O)c1cc(C(=O)OCC(=O)c2c(N)n(C)c(=O)n(C)c2=O)ccc1C	4.5µM*	?	-26	25µM*	-6	.	30*	27*	Pol kappa inh-2=12*
COc1cc(-c2nnc(SCc3cc(=O)oc4cc(O)c(O)cc34)o2)cc(OC)c1OC	0.71µM*	1.1µM*	.	1.1µM*	?	0.89µM*	2.4*	1.1*	TbPGK inh=0.92µM*
C[C@H]1[C@@H](OC(=O)NCc2cccnc2)CC[C@@]23CCCN2C(=O)CCC[C@@H]13	.	.	.	.	1	.	.	.
COc1cc(-c2cc(=O)c3c(O)c(OC)c(OC)c(O)c3o2)ccc1O	7.1µM*	25µM*	?	?	-14	7.1µM*	7.5*	27*
C=C[C@@]1(C)CC[C@H]2C(=CC[C@@H]3[C@]2(C)CCC[C@@]3(C)C(=O)O)C1	.	-3%[60.1 µM]	.	.	.	.	.	.
COc1ccc([C@H]2OC(=O)C[C@H]2C(=O)N2CCN(C(=O)C3CCCO3)CC2)cc1OC (stereo partly drawn)	.	.	.	.	4	.	.	.
O=C(O)c1ccc(-n2cccc2/C=C2/NC(=O)N(c3cccc(Cl)c3)C2=O)cc1	3.5µM*	16µM*	-79*	2µM*	-10	2.2µM*	3.4*	9.5*	TbPGK inh=5.8µM*
COc1cc(/C=C(\CCC(=O)O)c2nc3ccccc3s2)ccc1OCC(=O)Nc1c(Cl)cccc1Cl	?	-15%	-16	16%	1	.	38*	76*	TbPGK inh=10µM*
CCOC(=O)N(O)c1ccc(C=Cc2ccccc2)cc1	13µM*	79µM*	-28	25µM*	4	.	75*	?	TbPGK inh=9.2µM*;Pol kappa inh-2=17*
NC(=S)n1[nH]c(-c2ccc([N+](=O)[O-])cc2)c(N=Nc2cccc([N+](=O)[O-])c2)c1=O	28µM*	?	?	?	1	0%	67*	48*	TbPGK inh=13µM*
C=CCc1cc(/C=C/c2nc(O)c([N+](=O)[O-])c(=O)[nH]2)cc(OC)c1O	11µM*	79µM*	-64*	?	-25	25µM*	?	30*
CC(=O)Nc1ccc(S(=O)(=O)N(C)CC(=O)OCC(=O)N2CCN(C(=O)c3ccco3)CC2)cc1	28µM*	?	-11	40µM*	-1	.	?	76*
Cc1cc(C)n(CCc2nc(-c3ccco3)cs2)n1	79µM*	71µM*	.	14µM*	4	32µM*	75*	85*
O=C(Nc1nc(-c2ccco2)c(-c2ccco2)s1)c1c(F)cccc1Cl	?	?	1	-35%	-14	.	.	.
Cc1oc(-c2ccccc2Cl)nc1CS(=O)(=O)CC(=O)NC(C)CCc1ccccc1 (stereo not drawn)	-14%	-17%	.	?	0	-23%	.	.
CN(C)c1ccc(/C=C2\SC(=S)N(Nc3ncc(C(F)(F)F)cc3Cl)C2=O)cc1	45µM*	18µM*	.	11µM*	-6	-1%	21*	19*
Cc1occc1C(=O)Nc1cccc(C(=O)O)c1	-12%	-2%	.	?	-9	-5%	.	.
O=C(O)c1ccc(COc2ccc3ccccc3c2/C=C2/NC(=O)N(Cc3ccc(F)cc3)C2=O)cc1	32µM*	?	5	-4%	-4	22µM*	?	?	Pol kappa inh-2=38*
CN(C)c1ccc(-c2cc[nH]c(=O)c2N)cc1	.	.	.	.	.	.	?	.
COc1ccc(NC(=O)Cn2c(=O)oc3cc(S(=O)(=O)N4CCCCCC4)ccc32)cc1OC	-12%	-3%[60.1 µM]	.	0%	-2	8%	.	.
SMILES	Pol eta inh-1	Pol kappa inh-1	PI5P4K alpha inh	POLI inh	PI4K2A block	POLB inh	Pol iota confirm	Pol eta inh-2	others
Fc1ccc(C(c2ccc(F)cc2)N2CCNCC2)cc1	.	.	.	.	2	.	.	.
COc1cc(-c2cc(C(=O)Nc3ccccc3N3CCOCC3)c3ccccc3n2)cc(OC)c1OC	-22%	2%	0	65%	1	-1%	.	.
COc1ccc(Cl)c(Cn2cnc3c(cnn3C(C)(C)C)c2=O)c1	.	-19%	.	5%	.	.	.	.
COc1ccc(CCNC(=O)c2ccc3nc(Cc4ccccc4)oc3c2)cc1OC	-18%	-4%[60.1 µM]	.	-1%	2	-1%	.	.
CCOc1ccc(C(=O)Nc2nnc(SCc3cc(=O)c4cc(C)ccc4[nH]3)s2)cc1	3%	-3%[60.1 µM]	.	-25%	-1	1%	.	.
N#CNC(=O)c1ccc(-n2cccc2/C=C2\NC(=O)N(CC(=O)Nc3cccc(F)c3)C2=O)cc1	.	.	.	.	.	.	30*	43*	Pol kappa inh-2=13*
Fc1cc(F)c2nc(Nc3nc4cc5c(cc4s3)OCO5)sc2c1	2.8µM*	?	-2	?	2	?	?	.
O=C1C=C(Nc2ccccc2C(=O)O)c2ccccc2C1=O	28µM*	-18%	?	18µM*	-25	?	67*	38*
CN(C(=O)c1ccoc1)c1ccccc1I	.	-6%	.	-15%	.	.	.	.
O=C(NCCCCc1ccccc1)C1CC(c2cc(C(F)(F)F)cc(C(F)(F)F)c2)=NO1 (stereo not drawn)	-10%	-17%	-1	2%	5	1%	.	.
CN1C(=CC=C2C=C(I)C(=O)C(I)=C2)C(C)(C)c2ccccc21	?	?	-27	3.5µM*	-9	?	34*	48*	Pol kappa inh-2=75*
COC1=CC(=O)c2c(ccc3ncnc(N)c23)C1=O	4.5µM*	-6%	-23	4µM*	-58*	.	4.2*	8.5*
